Reference: PubChem BioAssay AID2315 (National Center for Advancing Translational Sciences (NCATS), 2010)
Among all 290,000 compounds or so, about 27,000 (9.3%) were called active. The entries come from a sample that favours actives as a whole. A number with no mark means an inactive call. Rule as the data show it: active = inhibition mostly above about 28% (no sharp cut-off); inactive = mostly below about 43%.

test: A qHTS for Small Molecule Inhibitors of Shiga Toxin; conditions: Vero cells, Shiga toxin protein synthesis inhibition reporter; at 38.7 µM, active compounds read high; also: 0% is about no effect

Going from `CCN(c1cccc(C)c1)S(=O)(=O)c1ccc(-c2coc(C)n2)cc1` to `CC(=O)c1c(C)[nH]c(C(=O)COC(=O)c2cccc(S(=O)(=O)N(C)c3ccccc3)c2)c1C`, the inhibition rises from -6.9% to 8.98%.

Compared with `O=C(CCl)NNc1nc(-c2ccccc2)c2cc(Cl)ccc2n1`, `O=C(Nc1c2c(nc3ccccc13)CCCC2)c1ccccc1Br` is higher in inhibition: -6.68% for the first, 13.1% for the second.

Going from `C=CCn1c(C23CC4CC(CC(C4)C2)C3)n[nH]c1=S` to `C=CCn1c(SCc2c(C)noc2C)nc2sc3c(c2c1=O)CCC(C)C3` (stereo not drawn), the inhibition falls from -6.65% to -12.7%.

Compared with `CCCc1nc2ccccc2c(C(=O)OCC(=O)c2ccc3c(c2)NC(=O)CO3)c1CC`, `Cc1cnc(C(=O)OCC(=O)N2CCc3ccccc32)cn1` is lower in inhibition: 7.85% for the first, -4.93% for the second.

First: Cc1cc(Cl)c(S(=O)(=O)NCC2CCCO2)cc1OCC(N)=O (stereo not drawn)
Second: Cc1cc(Cl)c(S(=O)(=O)N(C)C)cc1OCC(N)=O
The inhibition of the first is lower: -1.08% for the first, 9.4% for the second.

First: O=C(NCc1ccco1)/C(=C\c1cccc([N+](=O)[O-])c1)NC(=O)c1ccco1
Second: O=C(Cc1ccc([N+](=O)[O-])cc1)Nc1ccc(C(=O)N2CCOCC2)cc1
The inhibition of the first is lower: 2.57% for the first, 7.91% for the second.

Compared with `O=C(N/N=C\c1cc(Br)c(Br)o1)C1COc2ccccc2O1` (stereo not drawn), `O=C(CNC(=O)C1COc2ccccc2O1)N/N=C/c1cc(Br)c(O)c(Br)c1` (stereo not drawn) is lower in inhibition: 10.7% for the first, -3.37% for the second.

Compared with `CCCNC(=O)COc1coc(CN2CCN(Cc3ccccc3)CC2)cc1=O`, `COCCNC(=O)COc1ccc(C)c(C)c1` is higher in inhibition: -16.7% for the first, 20.4% for the second.

First: COCCNC(=O)C(c1ccc(C)cc1)N(C(=O)CCC(=O)Nc1ccccn1)c1cccc(C)c1 (stereo not drawn)
Second: Cc1ccc(CN(C)Cc2cc(=O)oc3cc(C)c(Cl)cc23)cc1
The inhibition of the first is higher: 32.2% for the first, 7.75% for the second.

First: NC(=O)N1CCc2ccccc21
Second: COc1cccc(N2CCN(c3ccc4nnc(CCC(=O)N5CCN(C)CC5)n4n3)CC2)c1
The inhibition of the first is lower: -9.66% for the first, -1.7% for the second.

Going from `CC1CCc2c(sc3nc4n(c(=O)c23)CCS4)C1` (stereo not drawn) to `C/C(CC(=O)Nc1ccc(Cl)cc1)=N\NC(=O)C(=O)NCCO`, the inhibition falls from 33.9% to 12%.

For `O=C(COC(=O)c1c2c(nc3ccccc13)CCCC2)c1ccc(Br)s1`, the inhibition was 91.1% (active).
With `Cc1cc(Cl)c(S(=O)(=O)Nc2ccc3c(c2)OCCO3)cc1OCC(N)=O` the inhibition was 99.8% (active).
In the case of `O=C(N/N=C/c1cc2c(cc1Br)OCO2)C1COc2ccccc2O1` (stereo not drawn), the inhibition is reported as 77.9% (active).
In the case of `O=C(c1cnn2ccccc12)N1CCc2ccccc21`, the inhibition is reported as 97.7% (active).
With `CCCn1nnc2sc3c(c2c1=O)CCC(C)C3` (stereo not drawn) the inhibition was 90.4% (active).
In the case of `CCc1ccc(NC(=O)C(=O)N/N=C(\C)CC(=O)NCCOC)cc1`, the inhibition is reported as 63.4% (active).
